Screening data (PubChem)
Compounds with a hit are over-represented: about 5.4% of the library has one in this group of screens.
SMARCA2 act: increases SMARCA2 function in MMTV reporter cells; MG213 cells, MMTV-luciferase reporter, dexamethasone, overnight; activation, % at 9.1 µM; 370,000 tested, 1% active; AID 652017; in the data active means activation above about 7.8%;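 further: 0% = vehicle wells and 100% = reference activator wells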
PfM18AAP inh: blocks P. falciparum M18 aspartyl aminopeptidase | recombinant PfM18AAP, H-Glu-NHMec fluorogenic cleavage | inhibition, % at 7.35 µM | 290,000 tested, 1.2% active | AID 1822;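 active means inhibition above the campaign mean inhibition over all tested compounds plus 3 SD, cut at about 28% in these data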;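 further: 0% = plate median of test compound wells and 100% = 2 mM ZnCl2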
MIN6 prolif: MIN6 beta-cell proliferation induction; MIN6 cells proliferation, ATPlite luminescence, 48 h; cells starved in 0.2% serum; 100% = growth in 10% serum; 330,000 tested, 0.29% active; proliferation, % at 10 µM;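 active means compounds whose signal lies at least 3.5 SD above the mean of all wells on their plate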;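 further: 0% = DMSO-treated cells in low-serum medium and 100% = 10% serum control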
ALR inh: blocks human ALR sulfhydryl oxidase activity; inhibition, % (test concentration not listed); P55789; 290,000 tested, 3.8% active; purified ALR, DTT oxidation, H2O2 HRP-luminol luminescence;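 active means mean replicate inhibition above about 79%, with every replicate also reaching it, limit read from the data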
JMJD2C inh: blocks human GASC-1 demethylase activity. inhibition, % at 2.35 µM. 330,000 tested, 0.069% active. AID 2099. GST-JMJD2C(1-420) H3K9me3 demethylation, DELFIA europium;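 active means more than half of a compound's replicate wells show inhibition beyond 50%, single wells judged on their own value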;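 further: signal counts dimethyl H3K9 product captured on neutravidin plate; 0% = median of DMSO wells and 100% = 0.3 times that DMSO median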
Target sequence (Q9H3R0 1-420 limits assumed): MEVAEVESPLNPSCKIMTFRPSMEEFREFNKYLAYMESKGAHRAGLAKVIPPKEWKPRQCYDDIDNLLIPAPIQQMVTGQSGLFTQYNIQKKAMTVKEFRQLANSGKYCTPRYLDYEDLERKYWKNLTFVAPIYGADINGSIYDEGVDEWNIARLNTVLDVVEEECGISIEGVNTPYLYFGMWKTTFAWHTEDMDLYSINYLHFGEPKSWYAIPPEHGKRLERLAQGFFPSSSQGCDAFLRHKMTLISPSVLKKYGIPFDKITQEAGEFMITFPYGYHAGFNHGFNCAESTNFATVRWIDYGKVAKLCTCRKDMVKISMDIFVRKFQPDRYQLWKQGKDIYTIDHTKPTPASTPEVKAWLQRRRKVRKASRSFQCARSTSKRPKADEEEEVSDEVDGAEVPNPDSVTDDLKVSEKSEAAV
Exocytosis inh: blocks lytic granule exocytosis; 360,000 tested, 0.66% active; TALL-104 LAMP-1 surface exposure, flow cytometry; cells stimulated with thapsigargin and PMA; inhibition, % at 10 µM; AID 651702;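 active means inhibition above about 55%, limit read from the data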
The depositor's hits bear a star.

COc1ccc(N2CCN(C(=O)CCS(=O)(=O)c3ccc(OC)cc3)CC2)cc1 was read as SMARCA2 act -1, PfM18AAP inh 4, MIN6 prolif 2, ALR inh 79*, JMJD2C inh 15 and Exocytosis inh 3.
`COc1ccc(C(C)=O)cc1CSC(=S)N1CCSCC1` gave SMARCA2 act -6.
O=C(CSCc1ccco1)c1ccc(Cl)s1 was read as PfM18AAP inh 6, MIN6 prolif -4, ALR inh 98* and JMJD2C inh 11.
`CC1=CC(C)(C)Nc2ccc(OC(=O)CN3C(=O)CCC3=O)cc21` gave SMARCA2 act -7, PfM18AAP inh 2, MIN6 prolif -4, ALR inh 99*, JMJD2C inh 8 and Exocytosis inh 0.
Screening COc1ccc(-c2nc(CS(=O)CC(=O)N3CCN(C)CC3)c(C)o2)cc1 (configuration not stated) returned SMARCA2 act 1, PfM18AAP inh -1, MIN6 prolif -1, ALR inh 99*, JMJD2C inh 70 and Exocytosis inh 5.
C[C@@H]1ON(C)[C@H]2C[C@H]3c4[nH]c5c(-c6cccc(Cl)c6)cccc5c4CCN3C(=O)[C@@H]12 was read as SMARCA2 act -5.
CCC(C)c1c(O)nc(SCc2ccccc2)[nH]c1=O (configuration not stated) was read as SMARCA2 act 7, PfM18AAP inh 3, MIN6 prolif -1, ALR inh 99*, JMJD2C inh -1 and Exocytosis inh -2.
O=C(Nc1cccc2ccccc12)c1csc([C@@H]2O[C@H](CO)[C@H](O)[C@H](O)[C@H]2O)n1 was read as SMARCA2 act 0 and Exocytosis inh 0.
`Cc1nc(C#N)c(N/N=C/c2cccc(Cl)c2)o1` gave SMARCA2 act 7, PfM18AAP inh 1, MIN6 prolif -1, ALR inh 97*, JMJD2C inh -22 and Exocytosis inh 1.
`COc1ccccc1NC1C=CS(=O)(=O)C1` (configuration not stated) gave SMARCA2 act -2, PfM18AAP inh -11, MIN6 prolif -1, ALR inh 76*, JMJD2C inh -5 and Exocytosis inh -2.
Screening COc1cccc(C(=O)N2CCN=C2SCc2cccnc2)c1OC returned SMARCA2 act -1, PfM18AAP inh -5, MIN6 prolif 7, ALR inh 100*, JMJD2C inh 4 and Exocytosis inh -2.
Screening CCN(CC)c1ccc(NC(=O)c2ccc(NC(=O)C3CCCO3)cc2)c(C)c1 (configuration not stated) returned SMARCA2 act -1, PfM18AAP inh 31*, ALR inh 99*, JMJD2C inh 8 and Exocytosis inh 0.
O=C(c1cc(-c2ccc(Cl)cc2)nc2ccccc12)N1CCN(c2ncccn2)CC1 was read as SMARCA2 act 0.
CCN(CC)c1ccc(/C=N/NC(=O)c2cccc(N3CCCC3=O)c2)cc1 was read as SMARCA2 act -1, PfM18AAP inh 1, MIN6 prolif 0, ALR inh 97*, JMJD2C inh -2 and Exocytosis inh -3.
`COc1cccc(/C=N/Nc2cc(Cl)nc(C)n2)c1O` gave SMARCA2 act 3, PfM18AAP inh 29*, MIN6 prolif 1, ALR inh -1, JMJD2C inh -32 and Exocytosis inh 0.
`CCOc1ncnc2c1sc1nc(C)cc(C)c12` gave SMARCA2 act -5, PfM18AAP inh -1, MIN6 prolif 0, ALR inh -6, JMJD2C inh 0 and Exocytosis inh -7.
For CCN(c1ccc(C(=O)CSc2nnc(C3CC3)n2C2CC2)cc1)S(C)(=O)=O the results were SMARCA2 act -3, MIN6 prolif -4, ALR inh 96*, JMJD2C inh -2 and Exocytosis inh -4.
Screening Cc1cccc(C)c1NC(=O)CSc1nnc(-c2ccco2)c(-c2ccco2)n1 returned PfM18AAP inh 17, MIN6 prolif -2, ALR inh 99*, JMJD2C inh -18 and Exocytosis inh 1.
CC(=O)Nc1ccc(NC(=O)CSc2ncc(C(=O)Nc3ccc(F)cc3)c(=O)n2C)cc1 was read as SMARCA2 act 2, MIN6 prolif 0, ALR inh 99*, JMJD2C inh -5 and Exocytosis inh -1.
For O=C(Cc1ccccc1)NC1CCCCN(Cc2cccc(Cl)c2)C1=O (configuration not stated) the results were SMARCA2 act -6.
Screening O=C(CSc1nc(-c2ccccc2)c(-c2ccccc2)[nH]1)NCCN1C(=O)CSC1=O returned SMARCA2 act -1, PfM18AAP inh 0, MIN6 prolif -3, ALR inh 99*, JMJD2C inh -1 and Exocytosis inh -5.
For CCn1c(=O)c2cc(C(=O)NCc3cccs3)sc2c2ccccc21 the results were SMARCA2 act -1, PfM18AAP inh 2, MIN6 prolif -3, ALR inh 3, JMJD2C inh 21 and Exocytosis inh -1.
Cc1ccc(-c2cc(C(=O)NC3=NCCS3)c3ccccc3n2)cc1C was read as SMARCA2 act 0, PfM18AAP inh 8, ALR inh 90*, JMJD2C inh 10 and Exocytosis inh -3.
Cc1ccn2c(NC3CCCCC3)c(-c3ccc(SC4CCCCC4)cc3)nc2c1 was read as SMARCA2 act 5 and Exocytosis inh -1.
Screening C#CCN(C[C@@H]1[C@@H](OC(=O)NCC2CCCCC2)[C@@H](OC(=O)NCC2CCCCC2)Cn2c(=O)n(CCCCCC)c(=O)n21)S(=O)(=O)c1ccc(C)cc1 returned SMARCA2 act 2 and Exocytosis inh -1.
For Cn1c(=O)c2cc(S(=O)(=O)NCCC(=O)Nc3ccc(Cl)cc3)ccc2n(C)c1=O the results were SMARCA2 act -2, PfM18AAP inh 0, MIN6 prolif -3, JMJD2C inh 4 and Exocytosis inh 5.
For N=C1/C(=C/c2cccs2)C(=O)N=C2SN=C(SCc3ccccc3)N12 the results were SMARCA2 act 3, PfM18AAP inh -4, MIN6 prolif -6, ALR inh 96*, JMJD2C inh 8 and Exocytosis inh -3.
CCN(C[C@@H]1[C@@H](c2ccccc2)[C@H](CO)N1S(C)(=O)=O)C(=O)C1CCC1 was read as SMARCA2 act -3.
`Cn1c(=O)c2c(nc(Br)n2C/C=N/NC(N)=S)n(C)c1=O` gave SMARCA2 act 2, PfM18AAP inh 13, MIN6 prolif 3, ALR inh 4, JMJD2C inh -11 and Exocytosis inh 3.
CCc1ccc(/C=C2\SC(=S)N(CCCC(=O)N3CCN(C)CC3)C2=O)cc1 was read as SMARCA2 act -13 and Exocytosis inh 72*.
O=C(CSc1cn[nH]n1)Nc1ccccc1F was read as SMARCA2 act 1, MIN6 prolif -1, JMJD2C inh 6 and Exocytosis inh -6.
Screening Cc1cccc(OCC(=O)NC(=S)NNC(=O)c2ccncc2)c1 returned SMARCA2 act -1, PfM18AAP inh 45*, MIN6 prolif -1, ALR inh 8, JMJD2C inh -4 and Exocytosis inh 3.
